# In the supplement of paper PMC6555819:
# Columns and labels:
# Assay in all cases: PBM binding z-score (relative to random genomic background probes); higher = stronger binding; sequences stand for … in GC…GCGATTGACAGCGTAGAATGAAGG
# [1] = system: RARb homodimer (NR concentration 270 nM)
# In short: (§1)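 Ligand-free nuclear receptor dimers were applied to custom Agilent 4×180K protein-binding microarrays whose double-stranded probes carried direct-repeat seeds, single-nucleotide variants, half-site ablations and random human genomic background sequences in 34-nt variable regions. Incubation lasted 1 h. Binding z-scores were computed against the random background probes from regression-normalized fluorescence.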
# [2] = system: RARg:RXRa (NR concentration 270 nM, RXRa partner concentration 90 nM)
# In short: as §1
# [3] = system: RARg homodimer (NR concentration 270 nM)
# In short: as §1
# [4] = system: RXRa DBDmut IVT, anti-RXR (DBD mutation: RXRa K156A/R161A, NR concentration 90 nM)
# In short: as §1
# [5] = system: RXRa homodimer (NR concentration 180 nM)
# In short: as §1
# [6] = system: THRa:RXRa (NR concentration 90 nM, RXRa partner concentration 90 nM)
# In short: as §1
# [7] = system: THRa homodimer (NR concentration 90 nM)
# In short: as §1
# [8] = system: VDR homodimer (NR concentration 270 nM)
# In short: as §1
Sequence,PBM binding z-score [1],PBM binding z-score [2],PBM binding z-score [3],PBM binding z-score [4],PBM binding z-score [5],PBM binding z-score [6],PBM binding z-score [7],PBM binding z-score [8]
CCTCCAAGGTCAGCAGGTCAGTGAAAGCGACGTG,4.97,6.12,6.45,2.04,4.21,3.74,2.14,1.55
CGAACTAGGTCATTGACAGGACAGTGAGTAGTAA,2.57,4.39,4.12,2.41,2.42,2.81,0.505,0.794
ACTAGTTGGCCAGCTGAGGTCACACACAATTCGG,3.96,3.64,3.6,0.874,4.1,4.47,5.09,2.74
ATTTCTAGGTAAGACTCAGTTCAGTGAAGAACGC,0.518,0.801,0.283,0.956,0.351,0.941,0.851,2
ATATGTAGGTTACATCCAGGTCATTCAGGCTATG,3.23,3.8,2.4,1.19,2.91,4.23,3.46,2.88
CCGAGTAGGTTATGGAGCATTCAGGCAACGGTGA,0.461,0.362,0.489,0.355,0.308,0.145,0.277,0.244
AGGACGAGGGCACGCTGAGTTGATAGCAGAGTAG,1.36,1.76,2.67,2.23,1.51,1.88,0.162,1.51
CGTCCAAGGACATAGGAGGTCAGTGAAGACAGAT,3.17,2.46,3.05,0.749,1.64,3.54,1.83,1.48
TCTGCTAGGTCAGTGGGTCAGCTAACGAGCTGCC,3.84,3.92,4.5,0.404,2.23,1.94,0.337,-0.31
CGAACGAGGGCATGAGTTGGTAGCAAATGCCGAT,0.553,0.807,1.29,1.87,0.675,1.03,-0.283,0.904
CCAGACAGGTGAGAAGCTAACTCAGCCTCGATTA,0.0853,-0.181,0.0316,-0.135,0.129,0.183,-0.194,-0.0982
CCTTACGGGTCAAGGTTATAGGACGGGTGGTACG,3.29,4.91,5.12,0.475,5.36,3.06,0.968,1.51
GCATATAGGTAATACAACGTGAAAGTCCGATTGT,-0.603,0.114,0.451,0.181,0.119,-0.366,-0.557,-0.205
TTACCAAGGTGAAGGTGGTTGATCCCTCTGTAGA,0.653,0.26,0.431,-0.51,0.689,1.78,0.829,-0.454
CCTAGTTGGTCAGGAGGTCACTCACCGGATATGA,3.92,4.48,3.73,0.697,3.58,3.17,2.09,2.45
TCATATAAGTAAATGCTAGGTGAAAGTCCGATCT,0.289,0.478,0.348,2,0.855,0.92,0.526,0.559
CAAACTAGGTCAGAGGTCAAAGTCGAGCCAACCA,5.04,7.59,6.79,2.96,9.16,4.3,2.24,4.21
CATACTAGGTCACCGGAAGGTCAAAGTCCGCATG,5.62,8.44,7.45,2.21,6.33,4.43,3.31,3.9
ATCTCAAGGTAAAGTTCAGTGAAAGATCGATAGA,2.72,2.43,2.96,1.69,1.76,1.78,0.667,2.24
AGTCAAAGTTCACTAGCTAACGTAAGATTCAGCT,3.22,4.66,5.41,4.14,3.53,1.4,-0.145,3.78
ATACCACGGTGATCGTGAGGTCGTTGATACTAAC,1.47,0.858,0.379,0.514,1.1,2.65,2.42,2.44
TCTCGGAGGACAAGAAAGGTCAGAGCTCGACATC,4.61,4.01,4.75,0.958,3.39,3.24,0.472,0.546
GCTATTAGTTGAAAGGGCAACCGGATGATTCTCG,2.11,1.41,1.33,0.824,1.22,0.688,-0.119,0.228
AGAATGAGGGTAAGATCAGGGAAACAGAATACAT,0.584,0.474,0.611,0.212,0.321,1.54,0.43,0.304
CCTTACGGGTCAACGTTATAGCACGGGTGGTACG,3.19,4.85,4.64,0.494,5.03,2.36,-0.182,0.692
CGAACTAGGTCAGAACAGCACAGTGAAGGATGAT,1.96,2.44,3.04,0.779,1.28,1.16,0.326,0.463
ATCTCTAGGTAAATTTCAGTGAAAGATCGATAGA,-0.353,0.0563,0.241,0.179,0.137,0.356,-0.0111,0.034
TCTACTAGGTCAGTTGGTCAGCTAACGAGCTGCC,2.91,2.74,3.58,1.19,1.24,1.28,0.622,0.162
CGAACTTGGTCATCCAGGACAGTGAATACATTGA,0.498,0.874,1.24,0.427,0.551,1.91,1.02,0.3
